Screening results deposited in PubChem by National Center for Advancing Translational Sciences (NCATS).
BAZ2B block – blocks human BAZ2B | Q9UIF8 | AlphaScreen BAZ2B-H3K14Ac peptide displacement | Potency, µM (top dose mostly 114 µM), for inactives: at the highest dose activity change, negative = inhibition, most hits filed as inhibitors | 4.4% of 360,000 active | AID 504333; also: % is scaled to controls: 0 for no effect and ±100 for the full control effect; nearly all actives have a fitted effect of over 60% in size
Target sequence (Q9UIF8 whole entry, looked up): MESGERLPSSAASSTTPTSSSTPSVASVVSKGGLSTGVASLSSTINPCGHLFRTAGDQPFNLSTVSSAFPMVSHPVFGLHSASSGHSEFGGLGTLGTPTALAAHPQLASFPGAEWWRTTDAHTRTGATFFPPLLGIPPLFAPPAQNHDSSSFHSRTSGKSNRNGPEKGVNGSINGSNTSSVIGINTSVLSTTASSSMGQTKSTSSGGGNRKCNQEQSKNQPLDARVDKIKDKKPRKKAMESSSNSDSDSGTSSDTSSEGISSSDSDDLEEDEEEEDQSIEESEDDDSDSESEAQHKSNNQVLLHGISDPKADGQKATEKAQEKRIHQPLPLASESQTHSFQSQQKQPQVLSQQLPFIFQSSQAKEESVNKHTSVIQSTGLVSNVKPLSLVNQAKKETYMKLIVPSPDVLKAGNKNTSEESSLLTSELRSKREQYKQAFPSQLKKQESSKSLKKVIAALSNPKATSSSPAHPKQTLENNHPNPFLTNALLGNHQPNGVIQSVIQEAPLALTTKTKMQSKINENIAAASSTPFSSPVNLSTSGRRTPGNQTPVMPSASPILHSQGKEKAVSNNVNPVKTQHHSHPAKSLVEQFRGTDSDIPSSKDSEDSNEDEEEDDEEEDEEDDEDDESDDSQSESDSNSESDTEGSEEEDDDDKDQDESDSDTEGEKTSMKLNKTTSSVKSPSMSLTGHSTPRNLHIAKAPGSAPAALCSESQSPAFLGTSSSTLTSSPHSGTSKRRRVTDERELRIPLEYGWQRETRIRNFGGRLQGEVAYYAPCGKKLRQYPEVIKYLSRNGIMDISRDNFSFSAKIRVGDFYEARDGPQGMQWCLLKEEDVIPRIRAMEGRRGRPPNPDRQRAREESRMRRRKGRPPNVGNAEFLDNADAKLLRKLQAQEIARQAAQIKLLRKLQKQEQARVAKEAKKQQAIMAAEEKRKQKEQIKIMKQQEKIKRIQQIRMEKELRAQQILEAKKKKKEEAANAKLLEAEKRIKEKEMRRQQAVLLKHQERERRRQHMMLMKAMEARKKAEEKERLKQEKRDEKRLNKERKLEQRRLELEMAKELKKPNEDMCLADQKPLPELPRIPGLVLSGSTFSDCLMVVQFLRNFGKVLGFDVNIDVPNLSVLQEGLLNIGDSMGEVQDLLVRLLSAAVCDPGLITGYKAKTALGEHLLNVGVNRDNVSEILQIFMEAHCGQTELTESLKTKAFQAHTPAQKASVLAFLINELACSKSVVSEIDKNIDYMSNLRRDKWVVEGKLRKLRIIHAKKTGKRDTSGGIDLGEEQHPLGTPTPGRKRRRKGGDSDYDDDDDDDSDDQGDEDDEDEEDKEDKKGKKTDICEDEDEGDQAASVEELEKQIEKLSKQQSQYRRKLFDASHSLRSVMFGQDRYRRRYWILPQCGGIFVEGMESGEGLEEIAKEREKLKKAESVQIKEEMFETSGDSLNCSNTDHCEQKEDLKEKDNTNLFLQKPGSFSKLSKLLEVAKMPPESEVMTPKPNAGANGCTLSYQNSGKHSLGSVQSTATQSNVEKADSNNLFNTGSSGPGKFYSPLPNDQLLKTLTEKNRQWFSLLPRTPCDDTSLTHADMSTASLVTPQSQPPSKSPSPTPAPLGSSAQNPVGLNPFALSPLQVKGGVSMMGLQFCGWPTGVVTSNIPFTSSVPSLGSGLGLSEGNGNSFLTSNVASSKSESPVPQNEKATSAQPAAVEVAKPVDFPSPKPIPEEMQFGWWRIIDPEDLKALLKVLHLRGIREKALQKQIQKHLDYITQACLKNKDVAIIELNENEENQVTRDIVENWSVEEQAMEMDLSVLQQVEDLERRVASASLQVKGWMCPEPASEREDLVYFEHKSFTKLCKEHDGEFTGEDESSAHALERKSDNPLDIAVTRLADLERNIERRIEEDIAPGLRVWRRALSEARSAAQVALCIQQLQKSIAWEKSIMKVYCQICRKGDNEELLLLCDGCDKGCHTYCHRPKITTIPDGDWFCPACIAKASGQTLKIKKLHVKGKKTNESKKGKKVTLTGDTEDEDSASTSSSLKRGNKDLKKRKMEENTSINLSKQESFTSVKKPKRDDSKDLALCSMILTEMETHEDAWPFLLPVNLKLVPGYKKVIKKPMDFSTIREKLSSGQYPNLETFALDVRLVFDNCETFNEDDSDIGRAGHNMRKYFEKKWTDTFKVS
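Complex of BAZ2B and biotin-H3K14Ac (50 nM apiece) forms over 30 min at RT, then faces library compounds up to 110 uM for another 30 min; AlphaScreen beads added, 20 min dark incubation, luminescence read.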
Sfp PPTase inh – Sfp phosphopantetheinyl transferase inhibition; Q9F4F7; Biochemical Sfp PPTase activity, qHTS; Potency, µM, for the others: largest response in the series, negative = inhibition, hits mostly inhibitors; 3.5% of 310,000 active; AID 1490;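 also: the enzyme is Sfp with the accession as filed and its product quenches rhodamine fluorescence; 0% = enzyme reaction without inhibitor and -100% = no enzyme wells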
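Step 1, compound plus 15 nM Sfp-PPTase, 15 min, room temperature. Step 2, add rhodamine-CoA (5 uM) and BHQ-2-YbbR (12.5 uM). Step 3, read 525/598 nm fluorescence at 0 and 30 min.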
HP1b chromo inh – HP1-beta chromodomain-methylated histone interaction inhibition | P83916 | AlphaScreen HP1-beta / biotin-H3K9me3 peptide binding | Potency, µM (highest dose often 114 µM), for the others: at the highest dose activity change, negative = inhibition, usual class: inhibitors | 0.56% of 390,000 active | AID 540317; also: nearly all actives have a fitted effect of over 70% in size
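Compound inhibition of the preformed complex between 50 nM HP1-beta and 50 nM biotinylated H3K9me3 peptide was read by AlphaScreen. Buffer was PBS pH 7.4 with 0.01% Tween-20. Incubations ran 30 min at room temperature, with 10 ug/mL donor/acceptor beads.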
PLK1 PBD block – inhibitors of human PLK1 polo-box domain binding; P53350; Plk1 PBD binding of FITC phosphopeptide, fluorescence polarization; Potency, µM, for inactives: max response, negative = inhibition, usual class: inhibitors; 2.8% of 360,000 active; AID 720504; also: series mostly up to about 57 µM; % is scaled to controls: 0 for no effect and ±100 for the full control effect; nearly all actives have a fitted effect of over 65% in size
JMJD2A Tudor – blocks the human JMJD2A Tudor domain | O75164 | AlphaScreen JMJD2A-Tudor / H3K4me3 peptide binding | Potency, µM (top dose mostly 114 µM), without a hit: top-dose activity change, negative = inhibition, hits mostly inhibitors | 4.4% of 390,000 active | AID 504339; also: % is scaled to controls: 0 for no effect and ±100 for the full control effect; nearly all actives have a fitted effect of over 50% in size
G9a block – G9a (human) methyltransferase inhibition; Q96KQ7; G9a H3K9 monomethylation, AlphaScreen, 2 h; Potency, µM (doses to about 102 µM), inactives show top-dose activity, negative = inhibition, usual class: inhibitors; 8.8% of 350,000 active; also: % is scaled to controls: 0 for no effect and ±100 for the full control effect; nearly all actives have a fitted effect of over 75% in size
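G9a (20 nM) was preincubated 15 min with compound, then reacted 2 h at room temperature with 500 nM biotin-H3K9 peptide and 20 µM SAM. Monomethyl-H3K9 detected by AlphaScreen using anti-H3K9me1 antibody.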
Active calls of the source: *; ? = inconclusive; · = no result shown; [ ] = remark or other dose. Compounds with a hit are over-represented: about 12% of the library has one in this group of screens. Calls follow the shape of the dose curve; as a rule, active = well fitted curve in the direction sought with a large enough effect; inconclusive = small, poorly fitted or top-dose-only effect, or another doubt; inactive = no such curve, though single readings can be large; an effect the other way counts as inactive or inconclusive. Potency is read from the fitted curve at half-maximal effect.

SMILES	BAZ2B block	Sfp PPTase inh	HP1b chromo inh	PLK1 PBD block	JMJD2A Tudor	G9a block
CCn1cc2nc(SCC(=O)Nc3ccccc3F)n(Cc3ccccc3)c(=O)c2n1	-9%	-6%	-4%[57 µM]	-3%	-21%	·
CN(C(=O)COC(=O)c1ccccc1Cc1ccccc1)c1c(N)n(Cc2ccccc2)c(=O)[nH]c1=O	5%	·	18%	2%	-16%	50µM*
O=S(=O)(c1ccc(Cl)cc1)c1nnn2c1nc(NCc1ccccc1)c1sccc12	1%	·	33%	·	-4%	2%[59 µM]
Cc1ccc([N+](=O)[O-])cc1S(=O)(=O)Nc1ccc(C(=O)N2CCN(C(=O)c3ccco3)CC2)cc1	?	·	-12%	0%	79µM*	-11%[2.33 µM]
Cc1ccccc1-c1nn(-c2ccc(F)cc2F)cc1CNCCCN(C)C	-3%	5%	0%	-8%	?	·
COC(=O)c1sc(-c2ccc(C(C)(C)C)cc2)cc1NC(=O)CCC(=O)O	-28%	-8%	58%	?	-16%	71µM*
CCCCCn1c(=O)c2ccccc2n2c(=S)[nH]nc12	-33%	56µM*	0%	19µM*	6.3µM*	1.4µM*
CCc1ccccc1N1C(=O)N(Cc2cc(=O)n3ccccc3n2)c2ccccc2S1(=O)=O	-1%	·	52%	·	-13%	3%[59 µM]
O=c1cc(CN2CCN(Cc3ccccc3)CC2)c2ccc(O)cc2o1	-19%	12%	-1%	2%	-21%	5%
Cc1ccc(/C=N/Nc2cc(C)nc(NCc3ccccc3)n2)cc1	?	16µM*	-13%	-16%	?	32µM*
CN(C)c1ccc(/C=N/N2CCN(c3ccccn3)CC2)cc1	-28%	10%	6%	-5%	-28%	13µM*
O=C(Nc1ccccc1Sc1ccccc1)c1cnn2c1NC(=C1CC1)C=C2C(F)F	·	·	33%	·	·	·
COc1ccc(C(O)c2nc(-c3cccc(NC(C)=O)c3)cs2)cc1 (stereo not given)	·	·	·	-10%	·	·
O=C(CSC(=S)N1CCCC1)N1CCN(S(=O)(=O)c2cccc([N+](=O)[O-])c2)CC1	-14%	50µM*	1%	?	-19%	40µM*
COc1ccccc1NC(=S)NCCN1CCOCC1	-2%	-2%	12%	?	12%	-2%[59 µM]
C[C@@]12C(=O)Nc3ccc(F)cc3C(=O)N1[C@H]1c3ccccc3OC[C@@H]1[C@@H]2c1ccccc1	·	·	-8%	24µM*	?	·
COc1ccc(CC(=O)N2CCN(C(=O)Cc3ccc(OC)c(OC)c3)CC2)cc1OC	·	·	·	3%	·	·
C[C@@H](c1ccccc1)N1C(=O)[C@H]2[C@H]3[C@H](O)[C@H](O)C/C(=N/OCc4ccccc4)[C@@H]3CC[C@@H]2C1=O	·	2%	·	·	·	·
O=C(CN1CCN(c2ccc(F)cc2)CC1)N(C1CCCC1)C1CCS(=O)(=O)C1 (stereo not given)	6%	·	12%	-7%	-13%	-7%[2.33 µM]
Cc1nnc(N/N=C\c2ccc(-c3ccccc3[N+](=O)[O-])o2)n1N	71µM*	18µM*	-8%	-17%	?	6.3µM*
CCOc1ccc(NC(=O)c2oc3ccccc3c2NC(=O)C(C)Oc2ccccc2)cc1 (stereo not given)	-17%	·	31%	·	-9%	-4%[59 µM]
O=C(NCCSC1CCCCC1)c1ccccc1	-1%	15%	22%	-8%	-9%	71µM*
CCOC(=O)CSc1nnc(CNc2ccccc2Cl)n1-c1ccccc1	·	-2%	17%	-8%	?	-9%[59 µM]
N#C/C(=C/c1ccc(Sc2nc3ccccc3[nH]2)o1)c1cccc(Br)c1	8%	19%	49%	-17%	-19%[11.4 µM]	?
COc1cc(/C=N/N2CCCCC2)cc(OC)c1O	-34%	45µM*	-5%	?	-26%	22µM*
Cc1cccc(-n2c(-c3ccco3)nc3c(cnn3-c3ccccc3C)c2=O)c1	·	·	0%	·	?	?
